Experimental findings from PubChem BioAssay (NCI) are described below.

The panel holds about 83,000 compounds, 20% with a hit somewhere; the sample as a whole holds those more often.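 Each cell line was grown in a 96-well plate and treated with one concentration of compound for 48 hours. Values below 10 were considered active.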 Values without a mark were called inactive. Active and inactive are the calls of the source.

What all share (test): NCI-60 one-dose screen, 48 h (100 = growth as untreated, 0 = no growth, -100 = all killed)
Conditions in all cases: 10 µM unless noted

The test system of test [1] is SR leukemia.
In test [2] the test system is RPMI-8226 leukemia.
In test [3] the test system is OVCAR-8 ovarian.
The test system of test [4] is OVCAR-5 ovarian.
Test [5] relates to OVCAR-4 ovarian.
Test [6] concerns SK-OV-3 ovarian.
Test [7] concerns IGROV1 ovarian.
The subject of test [8] is HS 578T breast.
Test [9] has as its system NCI/ADR-RES ovarian.
Test [10] concerns OVCAR-3 ovarian.

Take `Cc1ncn(-c2ccc(/C=N/Nc3ccnc4cc(Cl)ccc34)cc2)c1C`: the growth is -21.3% (active) in [1]; -27.2% (active) in test [2]; -57.5% (active) in test [3]; 102% in test [4]; -68.3% (active) in test [5]; 102% in [6]. Moreover, the growth was 61.7% in test [7], -16.1% (active) in test [8] and 8.02% (active) in test [9].
Turning to `CC[C@]12C=CCN3CC[C@]4(C(=C(C(=O)OC)C1)Nc1cc5c(cc14)[C@@H]1[C@H](O5)[C@@H](O)[C@@]4(CC)CC(C(=O)OC)=C5Nc6cc(O)ccc6[C@@]56CCN1C46)C32` (stereo partly specified), the growth is 5.68% (active) in test [1]; -10.2% (active) in test [2]; 19.4% in test [3]; 20.7% in [4]; 15.4% in test [5]; 24.1% in [6]. Also, the growth in test [8] is -7% (active); in [9] it was 2.99% (active).
As to `Nc1ncc(-c2ccc3ncnc(NCc4ccccc4)c3c2)cn1`, the growth is 42.2% in [1]; 31.5% in test [2]; 54.3% in test [3]; 36.7% in test [4]; 57.8% in [5]; 39.5% in test [6]. Moreover, the growth in [10] was 45.9%; in test [8] it was 14.7%; in test [9], 69%.
In the case of `C#CCOc1ccc(-c2csc(NC(=O)C=C)n2)cc1NS(=O)(=O)c1cccc2c(N(C)C)cccc12`, the growth in test [1] is 8.34% (active); in test [2], -9.93% (active); in test [3], 23.2%; in test [4] it was 81.1%; in [5] it was 63.2%; in test [6], 118%. Besides, the growth is 79.2% in [8] and 27.5% in test [9].
`Cn1c(SCC(=O)c2ccco2)nc2ccccc2c1=O`: the growth in test [1] is 91.5%; in test [2], 93.4%; in test [3], 101%; in [4] it was 111%; in [5], 95.5%; in test [6], 107%. Further, the growth in test [10] is 107%; in test [8], 104%; in [9], 105%.
In the case of `COC(=O)N1CCN(CCNCc2ccc(NC(=O)c3ccc(C)c(C#Cc4cnc5cccnn45)c3)cc2C(F)(F)F)CC1`, the growth in test [1] is -7.7% (active); in test [2], -6.11% (active); in test [3] it was 31.6%; in [4] it was 46.2%; in test [5], 31.1%; in test [6] it was 83.1%. In addition, the growth in test [10] was 64.8%; in test [8], -2.16% (active); in test [9], 6.71% (active).
For the molecule `C[C@]12CC[C@H]3[C@@H](CC=C4C[C@@H](O)CC[C@@]43C)[C@@H]1CC[C@@H]2[C@](C)(O)CCc1cccnc1`, the growth in [1] was 32.3%; in test [2], 33.1%; in test [3] it was 62%; in [4] it was 113%; in test [5], 21.9%; in [6], 82.8%. Besides, the growth is 65.7% in test [10], 56% in [8] and 65.9% in test [9].
In the case of `O=C(CCl)Nc1ccc(NC(=O)c2cc(Cl)ccc2O)c(Cl)c1`, the growth was 21.3% in [1]; 49.8% in [2]; 48.6% in [3]; 121% in test [4]; 83% in [5]; 90.9% in [6]. The figures for the growth in [7], in test [8] and in test [9] were -45.3% (active), 86.9% and 56.7%, respectively.
Regarding `CC(=O)N1N=C(c2cc3ccccc3oc2=O)CC1c1cn(-c2ccccc2)nc1-c1ccc(C)cc1` (stereo unspecified), the growth is 101% in test [1]; 102% in [2]; 97.3% in test [3]; 94.1% in test [4]; 94.4% in [5]; 95.2% in test [6]. The results for the growth in test [7], in test [8] and in test [9] were 108%, 93.7% and 96.1%, respectively.
`CN1CCN(c2ccc(Nc3nc(NCCNC(=O)c4ccccc4)c4sccc4n3)cc2)CC1`: the growth was 5.68% (active) in test [1]; 33.4% in [2]; 62.4% in test [3]; 84.1% in test [4]; 55.4% in test [5]; 123% in [6]. Further, the growth in [10] was 76.9%; in test [8], 81%; in [9] it was 91.7%.
`CN1CCN(Cc2ccc(NC(=O)c3cncc(C#Cc4cnc5ccc(OCC6COC6)nn45)c3)cc2C(F)(F)F)CC1`: the growth is -22.7% (active) in test [1]; -24.4% (active) in test [2]; -54.5% (active) in test [3]; -75.1% (active) in [4]; -69.9% (active) in [5]; -22.6% (active) in test [6]. Further, the results for the growth in test [8] and in [9] were -37.3% (active) and -34.4% (active), respectively.
Regarding `Clc1cccc(/C=N/Nc2nc(N/N=C/c3cccc(Cl)c3)nc(N3CCOCC3)n2)c1`, the growth was 7.7% (active) in test [1]; 38.8% in test [2]; 49.5% in [3]; 95.5% in [4]; 66.4% in test [5]; 130% in test [6]. Also, the figures for the growth in test [10], in test [8] and in [9] were 56.3%, 67.5% and 61.8%, respectively.
For the molecule `COc1ccc(C(=O)c2c(N)c(C#N)cn2-c2ccc(Cl)cc2Cl)cc1`, the growth is 92.1% in test [1]; 101% in test [2]; 94.6% in [3]; 93.9% in test [4]; 117% in test [6]; 101% in test [7]. For the same molecule, the growth was 106% in [10], 90.9% in [8] and 86.7% in [9].
For `O=c1oc2ccc(-c3ccc(F)cc3F)cc2c(=O)n1-c1ccc(Br)cc1F`, the growth in [1] was 85.1%; in test [2] it was 31.6%; in test [3], 69.5%; in [4] it was 108%; in [6], 63.9%; in test [7], 58.3%. Further, the growth in test [8] is 47.2%; in test [9], 75.3%.
As for `CN1CCN(Cc2ccc(NC(=O)c3cncc(C#Cc4cnc(N)nc4)c3)cc2C(F)(F)F)CC1`, the growth in test [1] was 16.3%; in test [2], 22.7%; in [3], 33.1%; in test [4], 29.6%; in test [5], 45.1%; in [6], -21.2% (active). Also, the growth in test [8] is -12.5% (active); in test [9] it was 60.1%.
`CCCN1C=C/C(=C\C(=O)n2ccc3ccccc32)c2ccccc21`: the growth in [1] was 55.9%; in test [2], 69.3%; in [3], 95.6%; in test [4], 87.8%; in test [6], 70.2%; in test [7] it was 59.1%. In addition, the growth was 87.3% in [10], 101% in test [8] and 88.7% in test [9].
For the molecule `C=C(C)[C@@H]1CC[C@]2(COCCCNCCCN)CC[C@]3(C)[C@H](CC[C@@H]4[C@@]5(C)CC[C@H](O)C(C)(C)[C@@H]5CC[C@]43C)[C@@H]12`, the growth in test [1] was -33.1% (active); in [2], -35.3% (active); in test [3] it was -40.4% (active); in test [4], -95.3% (active); in [6] it was 105%; in [7], -82.9% (active). Also, the results for the growth in [10], in [8] and in test [9] were -77.5% (active), -49.1% (active) and -65.5% (active), respectively.
Regarding `O=C1Nc2ccccc2/C1=N\c1nnc(-c2ccccc2)o1`, the growth in [1] was 105%; in [2], 101%; in [3], 102%; in [4], 106%; in test [6], 82.5%; in test [7] it was 72.1%. Besides, the growth in test [8] was 90.1%; in [9], 95.6%.
Consider `Cc1ccc(OCc2occc2C(=O)N2CCOCC2)cc1`, for which the growth in test [1] is 104%; in [2] it was 97.7%; in test [3], 113%; in test [4] it was 102%; in test [6], 109%; in [7] it was 104%. The growth in [8] was 104%; in test [9], 107%.
Take `CC1(C)CC[C@]2(C(=O)O)CC[C@]3(C)C(=CC[C@@H]4[C@@]5(C)CC[C@H](NOCCCN)C(C)(C)[C@@H]5CC[C@]43C)[C@@H]2C1`: the growth is -8% (active) in test [1]; 34.7% in test [2]; 95.2% in test [3]; 100% in test [4]; 95.8% in test [6]; 99.3% in [7]. Moreover, the figures for the growth in [10], in test [8] and in test [9] were 95.6%, 87.1% and 99.4%, respectively.
Take `Brc1ccc(-c2cc(-c3ccc4c(c3)OC=CO4)n[nH]2)s1`: the growth is 54.7% in [1]; 93.6% in test [2]; 96.4% in test [3]; 105% in test [4]; 88% in test [5]; 88.1% in [6]. The growth in [8] is 92.2%; in test [9], 76.8%.
Take `Fc1ccc(-c2cn3c(-c4c[nH]c5ccc(Br)cc45)csc3n2)cc1`: the growth in [1] was 88.7%; in test [2] it was 77.8%; in test [3], 74.8%; in test [4] it was 73.8%; in [6], 84.4%; in test [7] it was 63.7%. Moreover, the growth is 14% in [8] and 48.7% in test [9].
For the molecule `O=C(COc1ccc(/C=C2\C(=O)Nc3ccc(Cl)cc32)cc1)Nc1ccc(Cl)cc1`, the growth in test [1] was 44.9%; in test [2], 68.7%; in [3], 60.1%; in test [4], 69.8%; in test [6], 88.3%; in test [7], 59.8%. In addition, the growth in test [8] is 77.6%; in [9], 59.6%.
As for `COc1ccc(Cn2cc(C#N)c(N)c2C(C)=O)cc1`, the growth in [1] was 122%; in [2], 105%; in test [3], 111%; in test [4], 106%; in test [6] it was 105%; in [7] it was 106%. Besides, the results for the growth in test [10], in [8] and in test [9] were 108%, 102% and 104%, respectively.
Take `CCOC(=O)c1c(N)c(C#N)cn1Cc1ccc(Cl)cc1Cl`: the growth is 26.2% in test [1]; 83% in test [2]; 94.4% in [3]; 85.5% in [4]; 101% in test [6]; 63.3% in test [7]. Moreover, the growth in test [8] was 73.4%; in test [9], 61.5%.
As for `Cc1c(C(=O)/C=C/c2ccc(Cl)cc2)nnn1-c1ccc2oc(=O)ccc2c1`, the growth was 91% in test [1]; 54.2% in test [2]; 99.4% in test [3]; 97.9% in [4]; 106% in test [6]; 102% in [7]. For the same molecule, the growth in test [8] was 109%; in test [9], 88.4%.
With `CC(=O)OC[C@@]12Oc3c(cccc3-c3ccc(O)c4c3O[C@]3(COC(C)=O)C(=C4O)C(=O)C[C@H](C)[C@@H]3OC(C)=O)C(O)=C1C(=O)C[C@H](C)[C@@H]2OC(C)=O`, the growth is -7.02% (active) in test [1]; -27.1% (active) in test [2]; 15% in test [3]; 27.6% in test [4]; -1.41% (active) in test [6]; 26.9% in test [7]. Also, the growth in test [10] was 11.6%; in [8], -13.6% (active); in [9], 24.7%.
As for `C#C[C@]1(O)CC[C@H]2[C@@H]3CC=C4c5sc(Nc6ccc(C)cn6)nc5CC[C@]4(C)[C@H]3CC[C@@]21C`, the growth is -15% (active) in test [1]; -32% (active) in [2]; 25.3% in test [3]; 22.2% in test [4]; -44.8% (active) in test [6]; 29.4% in test [7]. Besides, the growth was 34% in test [10], -11.9% (active) in test [8] and 20.3% in test [9].
Turning to `C#Cc1nc(/C=C/CCCCCCC(=O)NO)cs1`, the growth in test [1] was -39.9% (active); in [2] it was -12.7% (active); in test [3], 31.8%; in test [4], 59.3%; in test [6], 88.8%; in test [7], -80.3% (active). For the same molecule, the growth in test [8] was 80%; in [9], 24.9%.
As for `COc1ccc2[nH]cc(-c3nn4cc(-c5ccncc5)nc4s3)c2c1`, the growth was 61.5% in test [1]; 43.8% in test [2]; 52% in test [3]; 107% in test [4]; 88.3% in [6]; 41.4% in test [7]. Further, the growth is 87.5% in test [8] and 48.9% in test [9].
